Reference: PubChem BioAssay (NCI)
About 83,000 compounds went through this panel and 20% of them were active in at least one assay; those are over-represented in the sample as a whole.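 Values shown are percent growth following 48 h exposure of cells in 96-well plates to a single concentration of compound; below 10 was considered active.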 The source made the active and inactive calls.

Assays:
Experiment in all cases: NCI-60 one-dose screen, 48 h (100 = growth as untreated, 0 = no growth, -100 = all killed)
Details in all cases: 10 µM unless noted
NCI-H23 lung = system: NCI-H23 lung
NCI-H226 lung = system: NCI-H226 lung
NCI-H322M lung = system: NCI-H322M lung
HOP-62 NSCLC = system: HOP-62 NSCLC
NCI-H460 lung = system: NCI-H460 lung
HOP-92 NSCLC = system: HOP-92 NSCLC
NCI-H522 lung = system: NCI-H522 lung
A549/ATCC NSCLC = system: A549/ATCC NSCLC
786-0 renal = system: 786-0 renal
COLO 205 colon = system: COLO 205 colon

Measured: growth

Nc1c(C(=O)Nc2ccccc2)sc2nc3c(cc12)CCCCCC3
inactive: NCI-H23 lung 22.5% | NCI-H226 lung 27% | NCI-H322M lung 29.2% | HOP-62 NSCLC 15.5% | HOP-92 NSCLC 76.5% | A549/ATCC NSCLC 15% | 786-0 renal 10.4%
active: NCI-H460 lung 4.61% | NCI-H522 lung -11.6% | COLO 205 colon -17%

COc1ccc(/C=C2\COc3ccc(O)c(O)c3C2=O)c(OC)c1
inactive: NCI-H23 lung 78.8% | NCI-H226 lung 92.4% | NCI-H322M lung 73.7% | HOP-62 NSCLC 72.9% | NCI-H460 lung 72.4% | HOP-92 NSCLC 91.5% | A549/ATCC NSCLC 62.9% | 786-0 renal 61.1% | COLO 205 colon 107%
active: NCI-H522 lung -17%

CCCCOc1nc2ccc(Cl)cc2cc1/C=C/C(=O)/C=C1/CC(c2cc3cc(Cl)ccc3nc2OCCCC)Nc2ccccc2N1 (stereo not given)
inactive: NCI-H23 lung 87.2% | NCI-H226 lung 90.8% | NCI-H322M lung 103% | HOP-62 NSCLC 94.8% | NCI-H460 lung 85% | HOP-92 NSCLC 77.3% | NCI-H522 lung 90.4% | A549/ATCC NSCLC 94.2% | 786-0 renal 99.1% | COLO 205 colon 90.9%

COc1cc(NC(=O)c2cccc(-c3cc(=O)c4c(O)c(OC)c(OC)cc4o3)c2)cc(OC)c1OC
inactive: NCI-H23 lung 34.9% | NCI-H322M lung 74.4% | HOP-62 NSCLC 11.7% | NCI-H460 lung 53.8% | HOP-92 NSCLC 56.1% | NCI-H522 lung 41.2% | A549/ATCC NSCLC 40.5% | 786-0 renal 66.3% | COLO 205 colon 67.7%
active: NCI-H226 lung 7.69%

C=C1C(=O)O[C@H]2[C@H]1CC/C(COC(=O)/C=C\C(=O)NCc1ccc(Cn3c(=O)sn(-c4ccc(OC)cc4)c3=O)cc1)=C\CC[C@@]1(C)O[C@@H]21
active: NCI-H23 lung -69.9% | NCI-H226 lung -65.9% | HOP-62 NSCLC -20.4% | NCI-H460 lung -65.5% | HOP-92 NSCLC -65% | NCI-H522 lung -45.2% | 786-0 renal -57.9% | COLO 205 colon -45.9%
inactive: NCI-H322M lung 32.4% | A549/ATCC NSCLC 12.6%

Cc1ccc(-n2nnc(C3=NCCc4c3[nH]c3ccc(Cl)cc43)c2C)cc1
inactive: NCI-H23 lung 80.6% | NCI-H226 lung 76.2% | NCI-H322M lung 85% | HOP-62 NSCLC 72.2% | NCI-H460 lung 72.5% | HOP-92 NSCLC 76.4% | NCI-H522 lung 30.9% | A549/ATCC NSCLC 41.3% | 786-0 renal 78.2% | COLO 205 colon 101%

C=C1C(=O)O[C@H]2[C@H]1CC/C(COC(=O)/C=C\C(=O)NCc1ccc(Cn3c(=O)sn(-c4ccc(C#N)cc4)c3=O)cc1)=C\CC[C@@]1(C)O[C@@H]21
active: NCI-H23 lung -80.4% | NCI-H226 lung -69.5% | NCI-H322M lung -46.6% | HOP-62 NSCLC -37.3% | NCI-H460 lung -68.7% | HOP-92 NSCLC -65.8% | NCI-H522 lung -47.5% | A549/ATCC NSCLC -21.4% | 786-0 renal -75.8% | COLO 205 colon -55.4%

c1ccc(-c2oc3ccccc3c2-c2ccccc2)cc1
inactive: NCI-H23 lung 90.2% | NCI-H226 lung 88.3% | NCI-H322M lung 95.8% | HOP-62 NSCLC 105% | NCI-H460 lung 99.8% | NCI-H522 lung 83% | A549/ATCC NSCLC 97.2% | 786-0 renal 98.8%

CC(=O)c1ccc2c(c1)CCN2
inactive: NCI-H23 lung 102% | NCI-H226 lung 102% | NCI-H322M lung 101% | HOP-62 NSCLC 96.8% | NCI-H460 lung 117% | NCI-H522 lung 91% | A549/ATCC NSCLC 98% | 786-0 renal 108% | COLO 205 colon 102%

Clc1ccc2c(NCCCN3CCN(c4nc(-n5ccnc5)nc5ccccc45)CC3)ccnc2c1
inactive: NCI-H23 lung 104% | NCI-H226 lung 113% | NCI-H322M lung 87.1% | HOP-62 NSCLC 84.7% | NCI-H460 lung 89.3% | NCI-H522 lung 75.7% | A549/ATCC NSCLC 96.9% | 786-0 renal 78.8%

Cc1nc(C)c(-c2nn3c(-c4cccc(F)c4)nnc3s2)s1
inactive: NCI-H23 lung 97.3% | NCI-H226 lung 102% | NCI-H322M lung 106% | HOP-62 NSCLC 98.7% | NCI-H460 lung 102% | HOP-92 NSCLC 86.2% | NCI-H522 lung 77.6% | A549/ATCC NSCLC 87% | COLO 205 colon 101%

COc1ccc2cc(-c3ccc(C(=O)NN)c(C)n3)ccc2c1
inactive: NCI-H23 lung 95.5% | NCI-H226 lung 103% | NCI-H322M lung 94.6% | HOP-62 NSCLC 101% | NCI-H460 lung 104% | NCI-H522 lung 69.8% | A549/ATCC NSCLC 93.1% | 786-0 renal 95.1% | COLO 205 colon 104%

N=C(N)c1ccc(-c2ccc(-c3ccc(Cl)c(Cl)c3)o2)nc1
active: HOP-62 NSCLC 5.09% | NCI-H460 lung -78.1% | A549/ATCC NSCLC -35.2% | 786-0 renal -74.9%
inactive: NCI-H23 lung 65.5% | NCI-H226 lung 109% | NCI-H322M lung 42.4% | NCI-H522 lung 78.2%

CC1=NN(c2cccc(Cl)c2)C(=O)/C1=C\c1cn(CC(O)CN2CCCCC2)c2ccccc12 (stereo not given)
active: COLO 205 colon -58%
inactive: NCI-H23 lung 97.8% | NCI-H226 lung 96.8% | NCI-H322M lung 103% | HOP-62 NSCLC 73.6% | NCI-H460 lung 44.8% | HOP-92 NSCLC 56.3% | NCI-H522 lung 71.9% | A549/ATCC NSCLC 95.2%

Cn1ccc(Cc2cnc(N)s2)n1
inactive: NCI-H23 lung 101% | NCI-H226 lung 98.8% | NCI-H322M lung 102% | HOP-62 NSCLC 100% | NCI-H460 lung 106% | NCI-H522 lung 84.3% | A549/ATCC NSCLC 84.3% | 786-0 renal 101% | COLO 205 colon 105%

NC(=S)c1csc(CCNC(=O)c2ccccc2)n1
inactive: NCI-H23 lung 100% | NCI-H226 lung 116% | NCI-H322M lung 108% | HOP-62 NSCLC 109% | NCI-H460 lung 109% | NCI-H522 lung 106% | A549/ATCC NSCLC 90.1% | 786-0 renal 98.2%

COC1=CC(c2ccc[nH]2)=N/C1=C\c1[nH]c(C)c(C(=O)OCCn2cc(CCC[C@@H]3Cc4cc(O)ccc4C4CC[C@]5(C)[C@@H](O)CC[C@H]5C43)nn2)c1C (stereo not given in full)
inactive: NCI-H23 lung 80.8% | NCI-H226 lung 85.7% | NCI-H322M lung 82% | HOP-62 NSCLC 88.6% | NCI-H460 lung 53.3% | NCI-H522 lung 92.1% | A549/ATCC NSCLC 82.2% | 786-0 renal 62.5% | COLO 205 colon 80.5%

COC(=O)Nc1nc2ccc(C(=O)C3CC3)cc2[nH]1
active: NCI-H460 lung 2.65% | NCI-H522 lung -37.6% | COLO 205 colon -34.1%
inactive: NCI-H23 lung 33.8% | NCI-H226 lung 149% | NCI-H322M lung 50.9% | HOP-62 NSCLC 38.1% | HOP-92 NSCLC 53.5% | 786-0 renal 29.2%

CC(C)(C)Nc1c(-c2c3ccccc3cc3ccccc23)nc2ccccn12
inactive: NCI-H23 lung 77.4% | NCI-H226 lung 83.9% | NCI-H322M lung 71.2% | HOP-62 NSCLC 65.1% | NCI-H460 lung 77% | NCI-H522 lung 59.1% | A549/ATCC NSCLC 49.4% | 786-0 renal 72%

O=C(c1ccccc1)c1ccc(Cl)c([N+](=O)[O-])c1
inactive: NCI-H23 lung 100% | NCI-H226 lung 104% | NCI-H322M lung 90.6% | HOP-62 NSCLC 124% | NCI-H460 lung 101% | NCI-H522 lung 77% | A549/ATCC NSCLC 103% | 786-0 renal 103%

COc1cc2c(cc1OC)-c1ccc3cc4c(cc3c1N(CCCN(C)C)C2)OCO4
inactive: NCI-H23 lung 48.7% | NCI-H226 lung 57.6% | NCI-H322M lung 51.3% | HOP-62 NSCLC 38% | NCI-H460 lung 14.6% | NCI-H522 lung 19.5% | A549/ATCC NSCLC 20.2% | 786-0 renal 35%

CCNCCNc1cc(-c2ccc(C(=O)OC)cc2)c(C#N)c2nc3ccccc3n12
active: NCI-H460 lung 4.26%
inactive: NCI-H23 lung 66.6% | NCI-H226 lung 87.8% | NCI-H322M lung 43.7% | HOP-62 NSCLC 68.4% | NCI-H522 lung 32.3% | A549/ATCC NSCLC 11.9% | 786-0 renal 44.2%

CCNCCNc1cc(C2CCCC2)c(C#N)c2nc3ccccc3n12
active: NCI-H460 lung 2.84% | NCI-H522 lung 6.72% | A549/ATCC NSCLC 7.98%
inactive: NCI-H23 lung 69.6% | NCI-H226 lung 46.1% | NCI-H322M lung 23.7% | HOP-62 NSCLC 33.9% | 786-0 renal 20%

COc1cc2nc(Nc3ccc(F)cc3)nc(N)c2cc1OC
inactive: NCI-H23 lung 95.1% | NCI-H226 lung 81.7% | NCI-H322M lung 95.4% | HOP-62 NSCLC 112% | NCI-H460 lung 99.5% | NCI-H522 lung 92% | A549/ATCC NSCLC 92.6% | 786-0 renal 87.1%

CCn1c(Sc2nnc(NC(=O)CSC(=S)N3CCCCC3)s2)nc2c1c(=O)n(C)c(=O)n2C
inactive: NCI-H23 lung 91.3% | NCI-H226 lung 86.6% | NCI-H322M lung 101% | HOP-62 NSCLC 87.1% | NCI-H460 lung 101% | NCI-H522 lung 38.1% | A549/ATCC NSCLC 78.1% | 786-0 renal 92.4%

C#C[C@]1(O)CC[C@H]2[C@@H]3CC=C4c5sc(N=C(N)N)nc5CC[C@]4(C)[C@H]3CC[C@@]21C
active: HOP-62 NSCLC -37.5% | NCI-H460 lung -14.5% | NCI-H522 lung -24.1% | A549/ATCC NSCLC -13.1% | COLO 205 colon -38.7%
inactive: NCI-H23 lung 28.5% | NCI-H226 lung 35.2% | NCI-H322M lung 27.9% | HOP-92 NSCLC 32.7%

CCN(CC)CCOc1ccc(/C(=C(\C)c2ccc(OC)c(F)c2)c2ccc(Cl)cc2)cc1
inactive: NCI-H23 lung 80.8% | NCI-H226 lung 102% | NCI-H322M lung 85.1% | HOP-62 NSCLC 78.5% | NCI-H460 lung 61.1% | NCI-H522 lung 86.1% | A549/ATCC NSCLC 59.7% | 786-0 renal 68.2% | COLO 205 colon 42.2%

C=C(C)[C@@H]1CC[C@]2(CN)CC[C@]3(C)[C@H](CC[C@@H]4[C@@]5(C)CCC(N)[C@@](C)(CO)[C@@H]5CC[C@]43C)[C@@H]12 (stereo not given in full)
active: HOP-62 NSCLC -89.2% | NCI-H460 lung -75.7% | NCI-H522 lung -77.5% | A549/ATCC NSCLC -82.3% | 786-0 renal -92.9%
inactive: NCI-H23 lung 53% | NCI-H226 lung 89.6% | NCI-H322M lung 34.4%

CCN(CC)CCNc1ccc(C)c2sc3cc(C)ccc3c(=O)c12
inactive: NCI-H23 lung 72.3% | NCI-H226 lung 95.5% | NCI-H322M lung 68.8% | HOP-62 NSCLC 62.9% | NCI-H460 lung 43% | NCI-H522 lung 44.2% | A549/ATCC NSCLC 56.2% | 786-0 renal 42.9%
